HEK293 cAMP cs – counter-screen for TSHR agonists: cAMP increase in parental HEK293. parental HEK293 CNG cAMP sensor, membrane potential fluorescence. Potency, µM (highest dose often 57.1 µM), for the others: top-dose activation, most hits filed as activators. hit rate 2.5% among 73,000. AID 938; further: potency means the concentration at half of the fitted maximal effect; % of control where 0% means no effect; nearly all actives have a fitted effect of over 55% in size
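Parental HEK 293 cells stably expressing a modified CNG channel (no TSHR) report cAMP rise as membrane depolarization. Membrane potential dye with 100 uM RO 20-1724 was loaded for 60 min at room temperature, then compound added for 30 min; fluorescence read at 590 nm.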
TSHR agonist – TSH receptor (human) agonism. P16473. HEK293-CNG-TSHR cells (CNG channel as cAMP sensor), membrane potential dye, cAMP. Potency, µM (doses to about 57.1 µM), without a hit: top-dose activation, usual class: activators. hit rate 0.48% among 73,000. AID 926; active means well fitted activation curve with a large enough effect in the main read-out, with a control signal flat, not every such curve was filed as active; inconclusive means small, poorly fitted or top-dose-only effect, or a change in a side signal; inactive means no such curve, though single readings can be large or run the other way; % of control where 0% means no effect;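 further: the control signal comes from parental cells without the receptor; potency means the concentration at half of the fitted maximal effect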
Target sequence (P16473 whole entry, looked up): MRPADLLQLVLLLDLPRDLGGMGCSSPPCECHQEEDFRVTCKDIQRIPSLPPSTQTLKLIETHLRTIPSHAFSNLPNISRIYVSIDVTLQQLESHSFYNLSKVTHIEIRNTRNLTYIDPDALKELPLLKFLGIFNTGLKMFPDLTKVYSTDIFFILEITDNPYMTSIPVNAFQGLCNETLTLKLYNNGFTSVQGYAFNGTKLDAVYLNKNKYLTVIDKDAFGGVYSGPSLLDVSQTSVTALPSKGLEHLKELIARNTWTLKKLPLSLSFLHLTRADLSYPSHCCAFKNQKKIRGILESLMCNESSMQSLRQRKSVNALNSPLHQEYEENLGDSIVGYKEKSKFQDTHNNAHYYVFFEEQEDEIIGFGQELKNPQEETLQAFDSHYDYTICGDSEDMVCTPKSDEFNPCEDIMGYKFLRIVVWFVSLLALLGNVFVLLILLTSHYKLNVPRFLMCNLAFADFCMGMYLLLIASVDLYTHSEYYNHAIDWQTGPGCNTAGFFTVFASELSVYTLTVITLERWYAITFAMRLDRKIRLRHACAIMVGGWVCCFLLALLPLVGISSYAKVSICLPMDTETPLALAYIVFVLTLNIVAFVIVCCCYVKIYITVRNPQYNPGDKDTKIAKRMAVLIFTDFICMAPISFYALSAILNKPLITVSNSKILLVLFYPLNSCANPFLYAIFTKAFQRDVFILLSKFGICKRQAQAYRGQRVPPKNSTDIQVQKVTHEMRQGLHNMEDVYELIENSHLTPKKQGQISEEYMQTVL
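HEK 293 cells stably expressing TSHR and a cAMP-gated CNG channel; parental CNG-only cells as counterscreen. Cells preloaded 60 min with membrane potential dye plus 100 uM RO 20-1724, then compound 30 min; fluorescence read at 590 nm.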
Bst PK mod – modulators of Bacillus stearothermophilus pyruvate kinase | purified pyruvate kinase, luminescence ATP production; ribose 5-phosphate activator present at AC10 | Potency, µM | AID 361 | hit rate 1.2% among 51,000; in the data active means potency below about 11 µM; inconclusive means mostly about 12 µM to 25 µM;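 the screen sought inhibitors and activators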;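 further: potency means the concentration at half of the fitted maximal effect; scaled between full activation by ribose 5 phosphate and full inhibition by luteolin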
FLuc inh – blocks Photinus pyralis firefly luciferase activity; purified firefly luciferase, luminescence, 8 min; Potency, µM (doses to about 57.1 µM), for the others: at the highest dose activity change, negative = inhibition, actives largely listed as inhibitors; hit rate 2.2% among 72,000; AID 411; further: potency means the concentration at half of the fitted maximal effect; on the % scale 0 is the no-effect control and ±100 the full control effect; nearly all actives have a fitted effect of over 40% in size
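Inhibition of light generation by firefly luciferase from ATP and luciferin was profiled with concentration-response curves per sample, ATP held at 10 uM within the enzyme's linear range. Plates were read by luminescence after an 8-minute ambient incubation.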
HEK293 cAMP cnt – TSHR-independent cAMP elevation, counter-screen; shares compounds with TSHR agonist; parental HEK293 CNG biosensor, cAMP membrane potential fluorescence; activity change, negative = inhibition, % at 32.9 µM; 150 tested, under 10 active; AID 953
Numbers without * were called inactive; [ ] = dose if it differs, or a comment. This is a sample that favours compounds with a hit; in the whole collection about 5.2% have one here. Unless noted, the call rests on the fitted dose curve; in most records, active means well fitted curve in the direction sought with a large enough effect; inconclusive means small, poorly fitted or top-dose-only effect, or another doubt; inactive means no such curve, though single readings can be large; an effect the other way counts as inactive or inconclusive.

How did C[C@@H](C(=O)NCc1ccccc1)[C@@H]1C[C@@]1(C)[C@@H](NC(=O)OCc1ccccc1)c1ccccc1 do in these assays?
HEK293 cAMP cs: 12%; TSHR agonist: 6%

Results for Cc1ccc(S(=O)(=O)NC(=O)Nn2c(C)nnc2C)cc1 ?
HEK293 cAMP cs: 3%; TSHR agonist: 10%; FLuc inh: 1%; HEK293 cAMP cnt: 2[25.6 µM]

How did CCOC(=O)Cn1c(=NC(=O)CSC(C)=O)sc2cc(OC)ccc21 do in these assays?
HEK293 cAMP cs: 21%; Bst PK mod: >57; FLuc inh: -1%

What do the screens show for `Cc1cc(C)c(NC2=NCC(=O)N2C2CCCCC2)c(C)c1`?
HEK293 cAMP cs: inconclusive; TSHR agonist: inconclusive; Bst PK mod: >57; FLuc inh: 0%

Results for NC(=O)c1nsc(C(=O)N(CC(=O)NCc2ccc3c(c2)OCO3)C2CCCCC2)c1N ?
HEK293 cAMP cs: 18%; TSHR agonist: 2µM*; Bst PK mod: >57; FLuc inh: -1%; HEK293 cAMP cnt: 9

What do the screens show for `O=C(Nc1cccc2nsnc12)c1ccc2c(c1)OCCO2`?
HEK293 cAMP cs: 25%; FLuc inh: 20µM*

Results for C1CCC(Nc2nnnn2C2CCCCC2)CC1 ?
HEK293 cAMP cs: inconclusive; TSHR agonist: inconclusive; FLuc inh: 1%

What do the screens show for `Cc1ccc(S(=O)(=O)N2CCN(C(=O)COc3ccc(-c4nnco4)cc3)CC2)cc1`?
HEK293 cAMP cs: 6%; TSHR agonist: -1%; Bst PK mod: >57; FLuc inh: 4%

How did c1ccc(-c2noc(-c3cccnc3)n2)cc1 do in these assays?
HEK293 cAMP cs: 7%[11.4 µM]; TSHR agonist: -6%[11.4 µM]; FLuc inh: 13µM*

Results for COCC(=O)N1CCC2(CC1)CCN(c1ccccn1)CC2 ?
HEK293 cAMP cs: -8%; TSHR agonist: 22%; FLuc inh: 1%[11.4 µM]

What do the screens show for `Cn1c(=O)[nH]c(=O)c2c1nc(N1CCCCCC1)n2CCCSc1nc2ccccc2o1`?
HEK293 cAMP cs: -3%; TSHR agonist: 4%; Bst PK mod: >57; FLuc inh: 0%; HEK293 cAMP cnt: 13[25.6 µM]

Results for CN(C)C(=O)c1ccc(-c2cncnc2NCCc2cnc[nH]2)cc1 ?
HEK293 cAMP cs: 3%; TSHR agonist: -2%; FLuc inh: 1%[2.29 µM]

Results for Cc1ccc(S(=O)(=O)N(C)Cc2ccc(-c3nnco3)cc2)cc1 ?
HEK293 cAMP cs: 25µM*; TSHR agonist: inconclusive; Bst PK mod: >57; FLuc inh: 3%

How did CC(=O)N1CCc2cc(S(=O)(=O)NCCC(=O)Nc3cc(C)cc(C)c3)ccc21 do in these assays?
HEK293 cAMP cs: 0%; TSHR agonist: 5%; Bst PK mod: >57; FLuc inh: 2%

How did CCN(C(=O)Cc1cccs1)c1nnc(-c2cc(OC)c(OC)c(OC)c2)s1 do in these assays?
HEK293 cAMP cs: 16%; TSHR agonist: 21%; Bst PK mod: >57; FLuc inh: -2%

How did CCc1ccc(NC(=O)CCn2c(=O)oc3ccccc32)cc1 do in these assays?
HEK293 cAMP cs: -1%; TSHR agonist: -3%; Bst PK mod: >57; FLuc inh: -2%

What do the screens show for `CCCCNC(=O)c1sc2nc(C)cc(COC)c2c1-n1cccc1`?
HEK293 cAMP cs: 16µM*; TSHR agonist: inconclusive; Bst PK mod: >57; FLuc inh: -1%

Results for O=C(O)CN1C(=O)O[C@@H](c2ccccc2)C1=O ?
HEK293 cAMP cs: 8%[11.4 µM]; TSHR agonist: 5%[11.4 µM]; FLuc inh: 0%[11.4 µM]

How did CCS(=O)(=O)N1CCN(C(C)CCc2ccccc2)CC1 (stereo unspecified) do in these assays?
HEK293 cAMP cs: 9%[11.4 µM]; FLuc inh: -3%; HEK293 cAMP cnt: -3

Results for CCC(=O)Nc1nc2cc(OC)ccc2s1 ?
HEK293 cAMP cs: -3%; TSHR agonist: 0%; FLuc inh: inconclusive

How did Cn1c(NCc2ccco2)nc2c1c(=O)n(Cc1ccc(Br)cc1)c(=O)n2C do in these assays?
HEK293 cAMP cs: -23%; TSHR agonist: -27%; Bst PK mod: >57; FLuc inh: 0%

How did COC(=O)C1=C(C)OC(N)=C(C#N)C1C1CCCCC1 (stereo unspecified) do in these assays?
HEK293 cAMP cs: 25%; TSHR agonist: 13µM*; Bst PK mod: >57; FLuc inh: 1%; HEK293 cAMP cnt: 16

What do the screens show for `COc1ccc(C2/C(=C(/O)c3ccc(Cl)cc3)C(=O)C(=O)N2CCN2CCOCC2)c(OC)c1` (stereo unspecified)?
HEK293 cAMP cs: 9%; TSHR agonist: -11%; Bst PK mod: >57; FLuc inh: -2%

How did O=C(NCc1ccco1)c1cc(-c2cccnc2)nc2ccccc12 do in these assays?
HEK293 cAMP cs: 9%; TSHR agonist: 20%; Bst PK mod: >57; FLuc inh: -5%

How did CCN(C(=O)CN1CCCc2ccccc21)c1c(N)n(Cc2ccccc2)c(=O)[nH]c1=O do in these assays?
HEK293 cAMP cs: 0%; TSHR agonist: 8%; Bst PK mod: >57; FLuc inh: 0%

Results for CCn1c(=O)c(C(=O)CN2CCCc3ccccc32)c(N)n(Cc2ccccc2)c1=O ?
HEK293 cAMP cs: -8%; TSHR agonist: -21%; Bst PK mod: >57; FLuc inh: 0%; HEK293 cAMP cnt: -17[25.6 µM]
